The values that follow come from PubChem BioAssay (NCATS).

Experiment [1] in a line: AP1 Signaling Pathway (AID 357). Note: % is set by controls: 0 for no effect and ±100 for the full control effect. In short, it runs like this:
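AP-1-bla ME-180 cells with beta-lactamase reporter under AP-1 response element, stimulated with EC50 EGF; compounds titrated, 5 hours at 37 degrees Celsius. CCF4 read at 460/530 nm ratio; positive and negative modulators judged by AC50.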

A short description of experiment [2]: NFAT Signaling Pathway (AID 444).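 Note: carbachol stimulus at about its EC50 of 1 µM final; % is set by controls: 0 for no effect and ±100 for the full control effect.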 As to conditions: Jurkat NFAT-bla M1, carbachol, beta-lactamase ratio, 5 h. In short, it runs like this: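 Jurkat cells with NFAT-driven β-lactamase reporter and co-expressed M1 receptor, stimulated with carbachol (final 1 uM, ~EC50), compound titration, 5 h at 37 °C. CCF4 loaded 1 h at RT; 460/530 nm ratio gave %activity and AC50.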

The nature of experiment [3]: Stat Signaling Pathway (AID 446).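 Note: ME-180 cervical cancer cells given 40 pM IL-6 alongside compound; SIE-controlled beta-lactamase reporter measured as 460/530 nm FRET emission ratio; % is set by controls: 0 for no effect and ±100 for the full control effect.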 In short, it runs like this:
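FRET read-out (405 nm excitation, 460/530 nm emission) of a beta-lactamase reporter under a STAT-inducible element in ME-180 cervical carcinoma cells. Cells with compound receive 40 pM IL-6 for 5 h. Values are normalised to AC90 stimulation and AC90 JAK-inhibitor controls.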

The target in experiment [4] is Glucocorticoid receptor (Homo sapiens) (UniProt P04150). As to the kind of experiment: GR-GFP Redistribution (AID 450;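 active = compounds whose dose series gives a full or clear partial fitted curve of increased nuclear translocation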; note: potency is the fitted concentration of half-maximal effect). Conditions: U2OS GR-GFP nuclear translocation, laser cytometry, 2 h.
For experiment [5] the target is unchanged. The experiment is described as follows: GR-EFC Redistribution (AID 451; calls by dose curve; note: potency is the fitted concentration of half-maximal effect). Conditions: CHO-K1 GR-EFC translocation, beta-gal luminescence, 2 h. In short, it runs like this: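 CHO-K1 cells expressing nuclear EA and GR-ED fragments of b-gal; compounds titrated up to 46 uM final, 2 h at 37 C. GR nuclear translocation read as complemented b-gal luminescence after 1 h RT detection.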

In experiment [6] the target is Mitogen-activated protein kinase 10 (Mus musculus) (UniProt Q61831). As to the kind of experiment: JNK3 AlphaScreen Assay (AID 530).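 Note: kinase came from lysate of stimulated human HepG2 cells; signal reports phosphorylation of biotinylated GST-cJun 1-79 at Ser73 with 10 µM ATP; % is set by controls: 0 for no effect and ±100 for the full control effect.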 Summed up:
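HepG2 lysate (IL-1b/TNFa pre-activated) + biotin-GST-cJun 1-79 + anti-pSer73 cJun; cpd titration, 15 min RT; ATP 10 uM start; Tris pH 7.6, MgCl2, DTT, vanadate; beads in EDTA buffer; AlphaScreen.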
For orientation: Bead proximity is the source of the signal in Alpha formats.

For experiment [7], the target named is 3',5'-cyclic-AMP phosphodiesterase 4B (Homo sapiens) (UniProt Q07343). The experiment is described as follows: qHTS Assay for Inhibitors of PDE-IV (AID 607; active = well fitted activation curve with a large enough effect in the main read-out, with a control signal flat, not every such curve was filed as active; note: % of control where 0% means no effect). In short, it runs like this: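 Cell-based read-out of cAMP via a modified cyclic nucleotide-gated channel and membrane potential dye (535/590 nm) in HEK293 cells expressing PDE4 endogenously. Compounds tested up to 22.9 uM final; 100 uM RO 20-1724 reference.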
A general note: Quantitative high-throughput screening tests each substance at several concentrations.

Experiment [8] in a line: qHTS Assay for Lipid Storage Modulators (AID 1519; calls by dose curve). As to conditions: Drosophila S3 cells, BODIPY lipid droplet/cell ratio, laser cytometry, cells loaded with oleic acid. In short, it runs like this:
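Cells seeded at 5,000 per well were treated with compounds over a concentration series and loaded with oleic acid (400 uM, as added). Lipid droplet fluorescence (488 nm excitation, 500-530 nm channel) was read by laser-scanning cytometry and normalized to 20 uM Triacsin C.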

Experiment [9] concerns the target ATP-dependent 6-phosphofructokinase (Trypanosoma brucei brucei) (UniProt O15648). The experiment is described as follows: qHTS Assay to Find Inhibitors of T. brucei phosphofructokinase: hit validation (AID 492961; active = well fitted curve in the direction sought with a large enough effect; an effect the other way counts as inactive or inconclusive; note: % is set by controls: 0 for no effect and ±100 for the full control effect). Summed up: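 Luminescence from ADP-Glo reports ADP generated as T. brucei PFK (1.25 nM) phosphorylates 0.5 mM fructose-6-phosphate using 0.1 mM ATP. Reactions ran 45 min at room temperature, pH 8.0.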

Experiment [10] addresses Luciferin 4-monooxygenase (Photinus pyralis) (UniProt P08659). As to the kind of experiment: Biochemical firefly luciferase enzyme assay for NPC (AID 624030; active = well fitted curve in the direction sought with a large enough effect; an effect the other way counts as inactive or inconclusive;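 note: purified P. pyralis luciferase at 10 nM with luciferin and ATP substrate; 0% = DMSO and -100% = full luciferase inhibition by PTC124 control; nearly all actives have a fitted effect of over 70% in size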). Summed up: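 Purified P. pyralis luciferase at 10 nM in 50 mM Tris Acetate (final), luminescence read within 5 minutes of enzyme addition to compounds. Activity normalised to PTC124 versus DMSO; concentration-response curves classed by r2, magnitude and activity.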

The nature of experiment [11]: S16 Schwann cell PMP22 intronic element firefly luciferase assay (AID 624032; active = well fitted curve in the direction sought with a large enough effect; an effect the other way counts as inactive or inconclusive;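 note: plate controls were DMSO for no effect and PTC124 positive control mean for full effect; nearly all actives have a fitted effect of over 30% in size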). Summed up: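 Rat S16 Schwann cells stably carrying firefly luciferase driven by a PMP22 intronic element, in 10% FBS, treated 24 h at 37 C. ONE-Glo luminescence normalized to PTC124 control and DMSO (0%); curves classed by r2, magnitude and activity.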
A short description of experiment [12]: qHTS profiling for inhibitors of Plasmodium falciparum proliferation (AID 504749; active = well fitted curve in the direction sought with a large enough effect; an effect the other way counts as inactive or inconclusive;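 note: 0% = DMSO vehicle and full inhibition = artemisinin control; nearly all actives have a fitted effect of over 60% in size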). As to conditions: P. falciparum in erythrocytes, SYBR Green DNA, 72 h. In short, it runs like this:
(§1)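 SYBR Green fluorescence (ex 485 nm, em 535 nm) reports parasite DNA after 72 h compound exposure of infected red cells at 0.3% parasitemia, 2.5% hematocrit; signal normalized to 0.29 uM artemisinin and vehicle wells.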

In the next experiment the test system is C2A. The experiment is described as above. As to conditions: P. falciparum in erythrocytes, SYBR Green DNA, 72 h; series mostly up to 28.7 µM. In short, it runs like this:
as §1

Another experiment deals with CP192. Described as above. As to conditions: P. falciparum in erythrocytes, SYBR Green DNA, 72 h; series mostly up to 28.7 µM. In short, it runs like this:
as §1

A further experiment has as its system CP262. The description is as above. Conditions: P. falciparum in erythrocytes, SYBR Green DNA, 72 h; series mostly up to 28.7 µM. In short, it runs like this: as §1
A further experiment concerns CP286. The description is as above. As to conditions: P. falciparum in erythrocytes, SYBR Green DNA, 72 h; series mostly up to 28.7 µM. Summed up: as §1
Another experiment concerns FAB9. The description is as above. As to conditions: P. falciparum in erythrocytes, SYBR Green DNA, 72 h; series mostly up to 28.7 µM. In short, it runs like this:
as §1

The target of experiment [13] is Ubiquitin carboxyl-terminal hydrolase 1 (Homo sapiens) (UniProt O94782). As to the kind of experiment: Inhibitors of USP1/UAF1: Pilot qHTS (AID 504865; active = well fitted curve in the direction sought with a large enough effect; an effect the other way counts as inactive or inconclusive;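 note: rhodamine fluorescence freed from ubiquitin-rhodamine substrate followed over time; top concentration of the series differs between compounds; % is set by controls: 0 for no effect and ±100 for the full control effect; nearly all actives have a fitted effect of over 35% in size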). Summed up: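 In 50mM HEPES pH 7.8 containing 0.5mM EDTA, 1mM TCEP, 0.1 mg/ml BSA and 0.01% Tween-20, 1nM USP1/UAF1 is exposed to compound for 15 min, then Ub-Rho (150nM final) is added and fluorescence is read over time.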

Experiment [14] addresses Cytochrome P450 3A4 (Homo sapiens) (UniProt P08684). As to the kind of experiment: qHTS Assay for Activators of Cytochrome P450 3A4 (AID 885; active = well fitted curve in the direction sought with a large enough effect; an effect the other way counts as inactive or inconclusive; note: nearly all actives have a fitted effect of over 65% in size). In short, it runs like this: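 Luminescent readout of luciferin formed from 25 uM Luciferin-PPXE (KM level) by 20 nM CYP3A4 in 200 mM KPO4, with 60 min NADPH-driven reaction at room temperature after 10 min compound exposure. Ketoconazole (57 uM) defined 100% inhibition.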

Setting [15] is: measured here: cell count channel max response.
Where [16] appears, read: measured here: lipid channel max response.

“And” between values parts separate entries of the source, which are not always exact repeats. Identical values can stand only once. Inconclusive results are not listed. The source made the active and inactive calls. Unless noted, calls come from the whole dose curve; as a rule, active = well fitted curve in either direction with a large enough effect (not every such curve was filed as active); inconclusive = small, poorly fitted or top-dose-only effect, or another doubt; inactive = flat fitted curve, though single readings scatter.

Ubiquitin carboxyl-terminal hydrolase 1 (Homo sapiens), sequence (O94782 whole entry, looked up): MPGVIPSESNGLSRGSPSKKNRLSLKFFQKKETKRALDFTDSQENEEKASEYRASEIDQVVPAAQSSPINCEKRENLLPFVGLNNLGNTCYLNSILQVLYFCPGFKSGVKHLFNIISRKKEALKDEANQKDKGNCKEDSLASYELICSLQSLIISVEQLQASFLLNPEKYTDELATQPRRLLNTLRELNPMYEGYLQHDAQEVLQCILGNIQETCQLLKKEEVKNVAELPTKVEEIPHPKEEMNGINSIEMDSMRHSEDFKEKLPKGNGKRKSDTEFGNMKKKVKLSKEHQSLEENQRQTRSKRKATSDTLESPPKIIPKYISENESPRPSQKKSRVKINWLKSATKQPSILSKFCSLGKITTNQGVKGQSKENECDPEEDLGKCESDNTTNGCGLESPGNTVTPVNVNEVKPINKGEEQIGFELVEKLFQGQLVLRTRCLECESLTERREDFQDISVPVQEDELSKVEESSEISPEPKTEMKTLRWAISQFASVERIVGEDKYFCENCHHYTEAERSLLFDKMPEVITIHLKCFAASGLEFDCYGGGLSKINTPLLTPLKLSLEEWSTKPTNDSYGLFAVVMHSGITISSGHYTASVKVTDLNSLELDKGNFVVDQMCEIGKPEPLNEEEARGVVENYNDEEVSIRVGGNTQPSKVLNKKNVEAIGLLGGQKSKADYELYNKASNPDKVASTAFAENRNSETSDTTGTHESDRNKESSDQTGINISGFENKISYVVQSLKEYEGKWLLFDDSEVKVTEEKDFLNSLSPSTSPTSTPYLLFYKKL
Glucocorticoid receptor (Homo sapiens), sequence (P04150 whole entry, looked up, the tested form may be a part): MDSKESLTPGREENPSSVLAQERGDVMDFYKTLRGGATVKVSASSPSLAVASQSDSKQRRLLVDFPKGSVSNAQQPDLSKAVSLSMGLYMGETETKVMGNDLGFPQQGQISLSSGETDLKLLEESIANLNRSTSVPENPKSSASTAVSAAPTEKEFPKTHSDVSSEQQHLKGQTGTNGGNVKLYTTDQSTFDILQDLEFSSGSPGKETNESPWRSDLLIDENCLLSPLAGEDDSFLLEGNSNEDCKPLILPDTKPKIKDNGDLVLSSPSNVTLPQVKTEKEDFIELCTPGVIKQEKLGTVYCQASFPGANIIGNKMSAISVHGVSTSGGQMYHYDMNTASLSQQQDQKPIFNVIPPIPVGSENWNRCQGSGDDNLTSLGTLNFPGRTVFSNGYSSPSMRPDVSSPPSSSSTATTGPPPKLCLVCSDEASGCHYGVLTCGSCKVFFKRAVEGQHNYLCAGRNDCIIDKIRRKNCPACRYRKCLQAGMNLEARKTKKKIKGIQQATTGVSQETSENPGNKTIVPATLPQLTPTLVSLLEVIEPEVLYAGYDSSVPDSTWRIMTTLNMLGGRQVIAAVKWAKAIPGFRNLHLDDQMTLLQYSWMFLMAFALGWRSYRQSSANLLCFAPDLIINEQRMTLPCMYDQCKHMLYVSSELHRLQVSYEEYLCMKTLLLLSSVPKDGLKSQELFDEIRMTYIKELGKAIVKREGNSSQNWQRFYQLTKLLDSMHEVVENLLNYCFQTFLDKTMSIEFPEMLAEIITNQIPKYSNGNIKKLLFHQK
3',5'-cyclic-AMP phosphodiesterase 4B (Homo sapiens), sequence (Q07343 whole entry, looked up): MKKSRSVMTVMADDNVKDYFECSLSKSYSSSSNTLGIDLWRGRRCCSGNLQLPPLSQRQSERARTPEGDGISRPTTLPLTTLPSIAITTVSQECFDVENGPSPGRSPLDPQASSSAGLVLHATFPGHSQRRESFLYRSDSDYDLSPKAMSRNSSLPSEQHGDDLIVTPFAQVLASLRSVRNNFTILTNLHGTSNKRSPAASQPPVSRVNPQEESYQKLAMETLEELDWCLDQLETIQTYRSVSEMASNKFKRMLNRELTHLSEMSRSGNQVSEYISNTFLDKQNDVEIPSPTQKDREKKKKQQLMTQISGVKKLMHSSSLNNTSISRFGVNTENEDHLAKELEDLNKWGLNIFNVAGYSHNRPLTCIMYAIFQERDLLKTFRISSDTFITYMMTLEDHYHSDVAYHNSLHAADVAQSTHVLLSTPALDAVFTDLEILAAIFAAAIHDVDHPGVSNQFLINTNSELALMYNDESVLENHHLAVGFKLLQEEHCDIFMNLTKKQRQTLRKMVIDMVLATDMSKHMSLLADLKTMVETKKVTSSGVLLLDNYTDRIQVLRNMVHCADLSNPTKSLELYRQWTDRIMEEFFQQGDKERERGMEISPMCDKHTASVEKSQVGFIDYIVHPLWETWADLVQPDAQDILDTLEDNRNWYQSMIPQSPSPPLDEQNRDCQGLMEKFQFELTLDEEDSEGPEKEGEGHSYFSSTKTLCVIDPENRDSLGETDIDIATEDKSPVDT
ATP-dependent 6-phosphofructokinase (Trypanosoma brucei brucei), sequence (O15648 whole entry, looked up): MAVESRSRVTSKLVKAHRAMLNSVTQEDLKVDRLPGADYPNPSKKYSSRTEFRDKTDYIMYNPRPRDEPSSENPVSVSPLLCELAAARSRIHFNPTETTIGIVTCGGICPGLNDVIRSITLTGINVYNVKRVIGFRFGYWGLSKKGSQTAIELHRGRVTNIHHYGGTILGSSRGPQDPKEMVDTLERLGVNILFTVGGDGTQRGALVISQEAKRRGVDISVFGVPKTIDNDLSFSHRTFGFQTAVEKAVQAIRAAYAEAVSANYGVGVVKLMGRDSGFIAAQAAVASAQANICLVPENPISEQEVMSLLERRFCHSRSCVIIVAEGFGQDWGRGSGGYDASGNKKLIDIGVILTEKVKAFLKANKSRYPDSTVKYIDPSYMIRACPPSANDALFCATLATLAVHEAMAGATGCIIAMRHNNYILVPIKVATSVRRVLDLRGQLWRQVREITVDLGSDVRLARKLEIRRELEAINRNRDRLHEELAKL
Luciferin 4-monooxygenase (Photinus pyralis), sequence (P08659 whole entry, looked up): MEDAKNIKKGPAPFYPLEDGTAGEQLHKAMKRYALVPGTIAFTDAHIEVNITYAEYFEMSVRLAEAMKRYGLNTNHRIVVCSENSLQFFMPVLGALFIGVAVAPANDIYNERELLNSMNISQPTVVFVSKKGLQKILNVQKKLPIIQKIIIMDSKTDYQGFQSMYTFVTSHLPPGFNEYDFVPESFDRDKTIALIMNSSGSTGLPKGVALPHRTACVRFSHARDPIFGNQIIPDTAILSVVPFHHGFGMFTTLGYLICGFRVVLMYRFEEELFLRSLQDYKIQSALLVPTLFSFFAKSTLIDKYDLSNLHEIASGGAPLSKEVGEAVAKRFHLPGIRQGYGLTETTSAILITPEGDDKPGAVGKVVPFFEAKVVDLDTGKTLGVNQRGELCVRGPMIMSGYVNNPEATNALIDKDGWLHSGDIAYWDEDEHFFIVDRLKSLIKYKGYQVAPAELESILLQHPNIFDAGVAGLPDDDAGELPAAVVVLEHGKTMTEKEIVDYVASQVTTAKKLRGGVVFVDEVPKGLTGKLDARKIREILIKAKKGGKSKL
Cytochrome P450 3A4 (Homo sapiens), sequence (P08684 whole entry, looked up): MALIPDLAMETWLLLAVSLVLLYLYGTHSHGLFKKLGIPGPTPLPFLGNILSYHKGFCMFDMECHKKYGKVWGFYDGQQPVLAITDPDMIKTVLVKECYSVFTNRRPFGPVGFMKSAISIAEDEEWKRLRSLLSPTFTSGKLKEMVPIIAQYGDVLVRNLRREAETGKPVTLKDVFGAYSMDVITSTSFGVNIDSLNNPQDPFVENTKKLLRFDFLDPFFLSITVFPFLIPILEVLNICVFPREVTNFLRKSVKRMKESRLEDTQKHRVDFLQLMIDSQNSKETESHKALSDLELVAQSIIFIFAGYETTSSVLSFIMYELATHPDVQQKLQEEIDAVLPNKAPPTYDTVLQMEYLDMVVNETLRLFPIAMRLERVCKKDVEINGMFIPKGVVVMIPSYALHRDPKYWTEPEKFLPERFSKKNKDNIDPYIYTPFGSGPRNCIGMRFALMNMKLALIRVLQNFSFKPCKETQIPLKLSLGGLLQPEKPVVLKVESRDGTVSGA

Turning to `CN(C)[C@@H]1C(=O)C(C(N)=O)=C(O)[C@]2(O)C(=O)C3=C(O)c4c(O)ccc(Cl)c4[C@](C)(O)[C@H]3C[C@@H]12`, the compound was classed as inactive in experiment [1], in experiment [3] and in experiment [6]. Besides, the activity change, negative = inhibition was -5.59% (inactive) in experiment [2] (at 17.2 µM (top of the series)) and 0.321% (inactive) in experiment [8] (at 25.7 µM (top of the series)). Further, the Potency in experiment [4] and in experiment [5] was > 20.6 µM (inactive) each time. The Potency entry (in [7]; in experiment [9]; in experiment [10]; in [11]; in the experiment on C2A; in the experiment on CP192) was “inactive” throughout. For the same compound, the Potency result with CP262, in the experiment on CP286 and in the experiment on FAB9 was “inactive” each time. Also, the max response in experiment [8] (setting [15]) was -2.07%; in [8] (setting [16]), -2.35%. Moreover, the activity, negative = inhibition in experiment [12] (at 12.8 µM (top of the series), parasite line A) is -8.57% (inactive); in experiment [12] (at 12.8 µM (top of the series), parasite line B), -7.26% (inactive).
Take `CC1=C2[C@@H]3OC(=O)[C@@H](C)[C@@H]3CC[C@]2(C)C=CC1=O`: the compound was called inactive in [1], in experiment [3] and in [6]. Besides, the activity change, negative = inhibition in experiment [2] (at 17.2 µM (top of the series)) is -9.62% (inactive); in experiment [8] (at 25.7 µM (top of the series)) it was 0.607% (inactive). The Potency in [4] and in experiment [5] was > 20.6 µM (inactive) each time. In addition, the Potency result (in [7]; in experiment [9]; in experiment [13]; in [10]; in experiment [11]; in the experiment on C2A) was “inactive” throughout. Further, the Potency result in the experiment on CP192, in the experiment with CP262, in the experiment with CP286 and in the experiment on FAB9 was “inactive” each time. The values for the max response in experiment [8] (setting [15]) and in [8] (setting [16]) were -1.82% and -3.78%, respectively. The activity, negative = inhibition in experiment [12] (at 28.7 µM (top of the series), parasite line A) was -27% (inactive); in experiment [12] (at 28.7 µM (top of the series), parasite line B), -4.04% (inactive).
For the compound `Clc1ccc(CO[C@@H](Cn2ccnc2)c2ccc(Cl)cc2Cl)cc1`, the outcome in [1], in [3] and in [6] was inactive. Besides, in [4], the Potency was > 20.6 µM (inactive). Besides, in experiment [14], the Potency result was “inactive”. Further, the activity change, negative = inhibition in experiment [8] (at 25.7 µM (top of the series)) is -6.08% (inactive). Further, the max response in experiment [8] (setting [15]) is -18.5%; in experiment [8] (setting [16]) it was -19.5%.
As for `COc1ccc(NC(=O)N2CCC3(CC2)CCN(C(=O)Oc2ccccc2)CC3)cc1`, the call in [1], in [3] and in experiment [6] was inactive. Moreover, the figures for the activity change, negative = inhibition in experiment [2] (at 7.69 µM (top of the series)) and in [8] (at 57.5 µM (top of the series)) were 5.41% (inactive) and -1.68% (inactive), respectively. In addition, the Potency in [5] was > 46 µM (inactive). Moreover, the max response in experiment [8] (setting [15]) is -23.2%; in experiment [8] (setting [16]), -21.9%.
On to `C[C@]12CC[C@H](O)C[C@@H]1CC[C@H]1[C@H]2CC[C@]2(C)C(=O)CC[C@@H]12`, for which the compound was called inactive in [1], in experiment [3] and in [6]. Besides, the activity change, negative = inhibition in experiment [2] (at 17.2 µM (top of the series)) is 4.61% (inactive) and 4.01% (inactive) and -7.96% (inactive); in experiment [2] (at 38 µM (top of the series)), 8.64% (inactive); in experiment [8] (at 25.7 µM (top of the series)), -2.44% (inactive) and -2.6% (inactive) and -5.42% (inactive). Also, the Potency in experiment [4] is > 46 µM (inactive) and > 20.6 µM (inactive); in experiment [5] it was > 46 µM (inactive) and > 20.6 µM (inactive). Further, the Potency result in [7], in experiment [14] and in [13] was “inactive” throughout. The max response in [8] (setting [15]) is -9.77% and -5.73% and -17.9%; in experiment [8] (setting [16]), -12.1% and -8.44% and -22.6%.
